Where “and” joins values, the source holds several entries; their conditions need not be identical. Equal entries are not always repeated. The panel holds about 83,000 compounds, 20% with a hit somewhere; the sample as a whole holds those more often.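 Plates (96-well) were seeded with cells, treated with compound at one concentration, and incubated for 48 hours before percent growth was determined.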 Values without a mark were called inactive. Calls of active or inactive are those of the source.
These compounds were tested on LOX IMVI melanoma (assay: NCI-60 one-dose screen, 48 h (100 = growth as untreated, 0 = no growth, -100 = all killed)). Settings: 10 µM.
Protocol: Growth inhibition of the LOX IMVI human tumor cell line is measured as a screen for anti-cancer activity. Cells are grown in 96 well plates and exposed to the test compound for 48 hours. Compounds are tested at a single concentration, which is 10^-5 M for most compounds. The reported endpoint is percent growth (GI% or GIPRCNT), where numbers from 0 - 100% represent growth inhibition, and numbers from -100% - 0 represent cell death. For example, a value of 40 represents 60% growth inhibition. A value of 0 means no net growth occurred over the course of the experiment. A value of -40 indicates 40% of cells at the beginning of the experiment died by the end of the experiment. A value of -100 means all cells are dead at the end of the experiment.
NCI-60 Human Tumor Cell Lines Screen was performed using the standard one-dose NCI protocol, which is described in more detail at https://dtp.cancer.gov/discovery_development/nci-60/default.htm.
Compounds with GIPRCNT values below 10 were considered active. Activity score was based on GIPRCNT using the following formula: […]
Score is 0 for GIPRCNT values of 100 or above, 50 for GIPRCNT values of 0, and 100 for GIPRCNT values of -100.
For `S=c1nc[nH]c2nc[nH]c12`, the growth was 9.56% (active).

Same assay, conditions: 10 µM unless noted
Work on `C/C(CC(C)C)=N/NC(N)=S` yielded a growth of 95.4%. With `O=C1c2cccnc2-c2ncccc21` the growth was 99.7% [100 µM]. For `Nc1ccc2ccc(NS(=O)(=O)N3CCCCC3)cc2c1`, the growth was 46.6%. `CS(=O)(=O)OCC1NC(=O)C(COS(C)(=O)=O)NC1=O` (stereo not given) was tested, and the growth was 94.1% and 90.5%. With `CCNCc1ccccc1` the growth was 97.8%. `COc1ccc(S(=O)(=O)c2ccc(F)cc2)cc1` was tested, and the growth was 81.5%. With `CS/C(=C\c1ccc(C(=O)c2ccc(C)cc2)n1C)S(C)=O` (stereo not given) the growth was 99.4%. With `O=[N+]([O-])c1ccc(NC2CCCCC2)nc1` the growth was 94%. For `CCC(=O)Oc1ccc(OCc2ccccc2)cc1`, the growth was 88.8% and 84.7%. In the case of `Cc1c(Cl)c(C)c(Cc2c(C)c(Cl)c(C)c(Cl)c2O)c(O)c1Cl`, the growth is reported as 4.09% (active). In the case of `Clc1ccc2sc(-c3ccccc3)nc2c1`, the growth is reported as 101%. Work on `Nc1ccc(Cl)c(S(=O)(=O)O)c1` yielded a growth of 97.5%. Work on `COC(=O)c1nc(=S)[nH]c(C(=O)OC)c1C(=O)c1ccccc1` yielded a growth of 94.2%. In the case of `Clc1ccc2c(c1)N(C1CCCN(Cc3ccccc3)C1)c1ccccc1S2` (stereo not given), the growth is reported as 57%. For `O=C(O)C(Cc1ccc(OS(=O)(=O)Cc2ccccc2)cc1)NS(=O)(=O)Cc1ccccc1` (stereo not given), the growth was 98%. In the case of `CCCCCCCCCCCCCCCCC(=O)O`, the growth is reported as 98.4%. `CC(C)(C)OC(=O)CC1(O)CCCCC1` showed a growth of 102%. Work on `COc1cc2oc3cc(=O)cc4oc(-c5ccccc5)cc(c2c2c1CCC(c1ccccc1)O2)c43` (stereo not given) yielded a growth of 56.7%. Compound `CCC(C)(O)CCC(C)(O)CC` (stereo not given) has a growth of 98.1%. With `CCOC(=N)c1ccc(C(=N)OCC)cc1` the growth was 98.1%. `CC1(CO)CCCC1NCCNC1CCCC1(C)CO` (stereo not given) gave a growth of 98.8%. With `O=C(O)Cc1cc(=O)[nH]n(-c2ccccc2)c1=O` the growth was 100%. With `COc1cc(C2c3cc4c(cc3C(OC(=O)C[n+]3ccccc3)C3COC(=O)C23)OCO4)cc(OC)c1OC` (stereo not given) the growth was 12.7%. With `N#CC1c2ccccc2C=CN1C(=O)c1ccccc1` (stereo not given) the growth was 102% and 94.8%. Work on `CC(C)(C)C1CCC(=NO)CC1` (stereo not given) yielded a growth of 99.8%. `CCCC(=O)Oc1ccc2ccccc2c1` showed a growth of 101%. `Nc1nc(-c2ccccn2)cc(-c2cc(-c3ccccn3)nc(N)n2)n1` was tested, and the growth was 96.5%. Work on `O=C1c2ccccc2C(c2ccccc2)C1c1ccccc1` (stereo not given) yielded a growth of 88.5%. `O=S(=O)(O)c1ccc2cc(O)ccc2c1` showed a growth of 104%. With `S=c1nn[nH]n1C1CCCCC1` the growth was 111%. For `N=C(N)N1CCc2ccccc2C1`, the growth was 84.3% and 113%. `CCOc1ccc(/C=C\C(=O)O)cc1` was tested, and the growth was 105%. `OCc1ccccc1F` gave a growth of 75.8%. `Nc1ccccc1SC1CC(=O)N(c2ccc(I)cc2)C1=O` (stereo not given) showed a growth of 76.4%. In the case of `Nc1ccccc1SC(CC(=O)c1ccccc1)c1cccc([N+](=O)[O-])c1` (stereo not given), the growth is reported as 33.5% and 10.9%. With `O=C(O)c1c2c(nc3ccccc13)Cc1ccccc1-2` the growth was 99.9% and 90.1%. In the case of `C/C(=C\c1ccccc1)C(O)C(=O)c1nc2ccc([N+](=O)[O-])cc2[nH]c1=O` (stereo not given), the growth is reported as 75.9%. For `O=C(O)/C=C/C=C/c1ccccc1`, the growth was 99.3% and 97.9%.

Same assay, conditions: 50 µM
With `S=c1nc[nH]c2nc[nH]c12` the growth was 6.96% (active).

From PubChem BioAssay (NCI)
